In PubChem BioAssay (Tox21):
Inconclusive results are not listed. The source made the active and inactive calls. The call rests on the fitted dose curve; in most records, active means well fitted cell-killing curve with a large enough effect in the repeat runs; inconclusive means weak or mixed curves, or effect the other way; inactive means flat fitted curve, though single readings scatter.

Experiment: qHTS RealTime-Glo MT Cell Viability Assay in HEK293 cells - 16 hour (AID 1224872); further: top concentration of the series differs between compounds; nearly all actives have a fitted effect of over 50% in size
Details: RealTime-Glo luminescence; series mostly up to 76.8 µM; activity change, negative = cytotoxicity: at the top concentration
Excerpt: National Center for Advancing Translational Sciences [NCATS]
NIH Chemical Genomics Center [NCGC]
U.S. Environmental Protection Agency [EPA]
National Institutes of Environmental Health Sciences [NIEHS]
National Toxicology Program [NTP]
U.S. Food and Drug Administration [FDA]
Measure of cell viability is critical in the cell-base assay. Analysis of cell viability is necessary for the characterization of cell responses to cytotoxic drugs and environmental stress. A RealTime-Glo MT Cell Viability Assay to monitor cell viability in real time of continues cell culture during 40 hours of compound treatment was used to screen Tox21 10K library compounds in Hek293 cells. The RealTime-Glo MT Cell Viability Assay is a nonlytic, homogeneous, bioluminescent method to measure cell viability in real time using a simple, plate-based method. The assay involves adding NanoLuc luciferase and a cell-permeant prosubstrate to cells in culture. Viable cells reduce the proprietary prosubstrate to generate a substrate for NanoLuc luciferase. This substrate diffuses from cells into the surrounding culture medium, where it is rapidly used by the NanoLuc Enzyme to produce a luminescent signal. The signal correlates with the number of viable cells, making the assay well suited for cytotoxicity studies.
Tox21 Assay Protocol Summary:
The mixture of Hek293 cell suspension and reagents were dispensed at 600cells/6 ul/well in 1536-well tissue culture treated black solid bottom plates using a Multidrop dispenser. After the assay plates were incubated at a 37 C/5% CO2 incubator for 5 hours, 23 nL of compounds dissolved in DMSO, positive and negative controls was transferred to the assay plate by a pintool work station. The plates were incubated at 37 C for 40 hours. The luminescence intensity were measured at 0h, 8h, 16h, 24h, 32h and 40h time points using ViewLux plate reader during compound treatment.
On the % scale 0 is the no-effect control and ±100 the full control effect.

SMILES	activity change, negative = cytotoxicity
CC(CC(=O)Cl)CC(C)(C)C (stereo not given)	14.3% (inactive)
COc1ccc2cc(CCC(C)=O)ccc2c1	-7.58% [at 35.3 µM] (inactive)
C=CC(C)(CCC=C(C)C)OC(=O)C(C)C (stereo not given)	3.11% (inactive)
C[C@@H]1CCC[C@H](C)N1CCCC(O)(c1ccccc1)c1ccccn1 (stereo not given in full)	0.608% [at 35.3 µM] (inactive)
CC/C=C/CCCCCCCCCCOC(C)=O	10.3% (inactive)
C[C@@H]1NC(=O)[C@@H](N)CNC(=O)[C@H](C2CCNC(N)=N2)NC(=O)/C(=C/NC(N)=O)NC(=O)[C@H](CNC(=O)C[C@@H](N)CCCN)NC1=O (stereo not given in full)	0.93% [at 0.29 µM] (inactive)
Cc1cc(O)c(Cl)cc1C	0.487% (inactive)
CCN1CCN(C(=O)N[C@@H](C(=O)N[C@@H]2C(=O)N3C(C(=O)O)=C(CSc4nnnn4C)CS[C@H]23)c2ccc(O)cc2)C(=O)C1=O	13.1% [at 35.3 µM] (inactive)
C=C(C)C(=O)OCCOC1CC2CC1C1C=CCC21 (stereo not given)	3.33% (inactive)
Cc1cc2c(cc1CC(=O)c1sccc1S(=O)(=O)Nc1onc(C)c1Cl)OCO2	2.6% [at 35.3 µM] (inactive)
CCCCOCCCC	7.93% (inactive)
C/C=C(\C)C=O	13.4% (inactive)
Cc1ccc(Br)cc1	1.07% (inactive)
COC(=O)c1ccc(NC(C)=O)cc1OC	2.18% [at 35.3 µM] (inactive)
CCCCCCCCCCCCCCCCN(C)C	5.86% [at 6.97 µM] (inactive)
O=Cc1ccc(C(=O)O)cc1	0.088% (inactive)
O=C(O)COc1ccc2ccccc2c1	12.1% (inactive)
CCCCNCC	-2.64% (inactive)
c1coc(Cn2cccc2)c1	1.68% (inactive)
CCCCCCCCCCCCCCCC(=O)OC	-4.38% [at 15.8 µM] (inactive)

SMILES	activity change, negative = cytotoxicity
CNC(C)=O	6.43% (inactive)
C[C@@H]1CC[C@@]2(OC1)O[C@H]1C[C@H]3[C@@H]4CC[C@H]5C[C@@H](O)CC[C@]5(C)[C@H]4CC(=O)[C@]3(C)[C@H]1[C@@H]2C	-0.344% [at 6.97 µM] (inactive)
CCCCN=C(N)N=C(N)N	0.281% [at 35.3 µM] (inactive)
CC1(C)S[C@@H]2[C@H](NC(=O)Cc3ccccc3)C(=O)N2[C@H]1C(=O)O (tested in a mixture with another compound)	-0.463% [at 35.3 µM] (inactive)
c1cc2ccc3ccc4ccc5cccc6c(c1)c2c3c4c56	-0.658% [at 2.72 µM] (inactive)
CC(C)C[P+](C)(CC(C)C)CC(C)C	0.101% (inactive)
CCCCCCCCCCCCCCCC/C=C/C1CC(=O)OC1=O (stereo not given)	-2.21% [at 35.3 µM] (inactive)
Cc1nc2ccc(Cl)cc2[nH]1	2.77% (inactive)
CCCC[O][Al]([O]CCCC)[O]CCCC	0.854% (inactive)
O=C(c1ccccc1)c1cccc(O)c1	-19.2% (inactive)
CCCCCC(=O)CC	12.1% (inactive)
CCCC(=O)CC	9.41% (inactive)
CC(O)CCCCn1c(=O)c2c(ncn2C)n(C)c1=O (stereo not given)	2.53% [at 35.3 µM] (inactive)
C=CCN1CCc2nc(N)sc2CC1	9.16% [at 35.3 µM] (inactive)
CCOC(=O)CC	18.4% (inactive)
CCCC(=O)C(CC)Sc1ccoc1C (stereo not given)	-4.55% (inactive)
CC(C)(C)OC=O	6.38% (inactive)
CC(C)CC(O)Cc1ccccc1 (stereo not given)	2.57% (inactive)
CN1CCN(C(=O)C2CCCCC2)CC1	-1.09% [at 35.3 µM] (inactive)
Cc1ccc(O)c([N+](=O)[O-])c1	-6.82% (inactive)
